Molecules are shown by their SMILES. About 83,000 compounds went through this panel and 20% of them were active in at least one assay; those are over-represented in the sample as a whole.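 Values shown are percent growth following 48 h exposure of cells in 96-well plates to a single concentration of compound; below 10 was considered active.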 A number with no mark means an inactive call. Calls of active or inactive are those of the source.

Test systems include NCI-H23 lung; NCI-H226 lung; HOP-62 NSCLC; NCI-H460 lung; HOP-92 NSCLC; NCI-H522 lung; 786-0 renal; COLO 205 colon; A549/ATCC NSCLC; NCI-H322M lung.
Holding throughout (assay): NCI-60 one-dose screen, 48 h (100 = growth as untreated, 0 = no growth, -100 = all killed)
Holding throughout (conditions): 10 µM

In the case of `Cc1ccccc1N=C(c1ccccc1)C1C(=O)c2ccccc2C1=O`, the growth is 87.6% with NCI-H23 lung; 90.4% with NCI-H226 lung; 98.8% with HOP-62 NSCLC; 101% in the experiment with NCI-H460 lung; 72.7% in the experiment on HOP-92 NSCLC; 59% in the experiment on NCI-H522 lung. Moreover, the growth with 786-0 renal was 88.6%; in the experiment with COLO 205 colon it was 103%.

For the molecule `COCCCC/C(=N\OCCN)c1ccc(C(F)(F)F)cc1`, the growth in the experiment with NCI-H23 lung was 100%; with NCI-H226 lung it was 101%; in the experiment with NCI-H460 lung, 106%; with HOP-92 NSCLC it was 63.2%; in the experiment on A549/ATCC NSCLC it was 102%; in the experiment with 786-0 renal, 100%. In addition, in the experiment on COLO 205 colon, the growth is 101%.

Turning to `Cc1cc(=O)n(-c2ccc(F)cc2)[nH]1`, the growth was 103% with NCI-H23 lung; 98.3% in the experiment on NCI-H226 lung; 95.6% with NCI-H322M lung; 106% in the experiment on NCI-H460 lung; 97.6% with NCI-H522 lung; 102% in the experiment on A549/ATCC NSCLC. The growth in the experiment on 786-0 renal is 105%; with COLO 205 colon it was 107%.

With `CCOC(=O)CSc1c([N+](=O)[O-])ncn1C`, the growth in the experiment with NCI-H23 lung is 95.6%; with NCI-H226 lung, 105%; in the experiment with HOP-62 NSCLC, 98.6%; in the experiment with NCI-H460 lung, 104%; in the experiment with HOP-92 NSCLC it was 113%; with NCI-H522 lung, 99.9%. The growth is 97.6% with A549/ATCC NSCLC, 111% in the experiment with 786-0 renal and 110% in the experiment on COLO 205 colon.

Take `Cc1ccc(C(=O)NC2c3ccccc3Oc3ccccc32)cc1`: the growth in the experiment on NCI-H23 lung is 70.4%; in the experiment with NCI-H226 lung, 79%; in the experiment on HOP-62 NSCLC, 32.2%; in the experiment with NCI-H460 lung, 59.8%; with HOP-92 NSCLC, 62.1%; with NCI-H522 lung, 41.2%. Moreover, the growth is 48.9% in the experiment on A549/ATCC NSCLC, 25.7% in the experiment on 786-0 renal and 73.6% in the experiment on COLO 205 colon.

As for `CC(C)=NNC(N)=S`, the growth in the experiment with NCI-H23 lung is 77.7%; with NCI-H226 lung, 83.7%; with NCI-H322M lung it was 104%; in the experiment on NCI-H460 lung it was 83.4%; in the experiment with HOP-92 NSCLC it was 85.8%; in the experiment on NCI-H522 lung it was 88%. The growth in the experiment with A549/ATCC NSCLC was 92.6%; in the experiment with 786-0 renal, 104%; with COLO 205 colon it was 83.5%.

Consider `CCCCC(CC)COC(C)=O` (configuration not stated), for which the growth with NCI-H23 lung was 100%; in the experiment on NCI-H226 lung, 105%; in the experiment on NCI-H322M lung, 98%; in the experiment with NCI-H460 lung, 106%; with HOP-92 NSCLC, 95.6%; in the experiment on NCI-H522 lung, 105%. In addition, the growth in the experiment with A549/ATCC NSCLC was 105%; in the experiment with 786-0 renal it was 96%; with COLO 205 colon, 100%.

Take `Cc1cc(OCCO)cc(C)c1Cl`: the growth in the experiment with NCI-H23 lung was 106%; in the experiment on NCI-H226 lung, 108%; in the experiment on HOP-62 NSCLC it was 111%; in the experiment with NCI-H460 lung, 114%; in the experiment with HOP-92 NSCLC, 114%; in the experiment on NCI-H522 lung it was 114%. In addition, the values for the growth with A549/ATCC NSCLC, with 786-0 renal and in the experiment on COLO 205 colon were 104%, 97.3% and 123%, respectively.

`CSC(=N\N=C\c1ccc(N(C)C)cc1)/N=C/N(C)C`: the growth with NCI-H23 lung was 112%; with NCI-H226 lung it was 90%; in the experiment with NCI-H322M lung it was 102%; in the experiment on NCI-H460 lung, 95.4%; with NCI-H522 lung, 107%; in the experiment on A549/ATCC NSCLC, 103%. Besides, the growth in the experiment with 786-0 renal was 103%; in the experiment with COLO 205 colon it was 110%.

For the molecule `CCc1nc(N)nc(N)c1-c1ccc(Cl)cc1`, the growth in the experiment with NCI-H23 lung was 64.4%; in the experiment with NCI-H226 lung, 65.7%; in the experiment on HOP-62 NSCLC it was 64.2%; in the experiment with NCI-H460 lung, 21.2%; in the experiment with HOP-92 NSCLC it was 97.7%; in the experiment on NCI-H522 lung, 83%. Further, the growth was 26.6% in the experiment with A549/ATCC NSCLC, 35.9% with 786-0 renal and 76.5% in the experiment with COLO 205 colon.

For the molecule `CC1C(=O)c2ccccc2CC1C(=O)O` (configuration not stated), the growth is 96.8% in the experiment on NCI-H23 lung; 99.5% in the experiment with NCI-H322M lung; 105% in the experiment with HOP-62 NSCLC; 122% with NCI-H460 lung; 101% in the experiment with HOP-92 NSCLC; 93.8% in the experiment with A549/ATCC NSCLC. Moreover, the growth in the experiment on 786-0 renal is 110%; in the experiment with COLO 205 colon it was 105%.

Regarding `O=[N+]([O-])c1cccc(N=Nc2ccc(O)cc2O)c1`, the growth in the experiment on NCI-H23 lung was 74.3%; in the experiment with NCI-H322M lung, 95.9%; in the experiment on HOP-62 NSCLC, 103%; with NCI-H460 lung, 91.6%; in the experiment on HOP-92 NSCLC, 47.4%; in the experiment with NCI-H522 lung, -11.1% (active). Besides, the growth in the experiment on A549/ATCC NSCLC is 93.6%; with 786-0 renal, 74%; in the experiment with COLO 205 colon, 92.2%.

As for `CC(=O)OCC(=O)[C@@]1(O)CC[C@H]2[C@@H]3CC[C@@H]4C[C@H](O)CC[C@]4(C)[C@H]3C(=O)C[C@@]21C`, the growth in the experiment on NCI-H23 lung is 103%; in the experiment on NCI-H322M lung it was 131%; with HOP-62 NSCLC it was 105%; with NCI-H460 lung, 108%; in the experiment with HOP-92 NSCLC, 93.4%; with NCI-H522 lung, 90.4%. For the same molecule, the growth is 101% with A549/ATCC NSCLC, 105% in the experiment with 786-0 renal and 105% with COLO 205 colon.

For `Cc1ccc(S(=O)(=O)O)c(C)c1`, the growth in the experiment on NCI-H23 lung is 105%; in the experiment on NCI-H322M lung it was 96.7%; in the experiment on HOP-62 NSCLC, 94.5%; in the experiment with NCI-H460 lung, 103%; in the experiment with HOP-92 NSCLC, 92.4%; in the experiment on NCI-H522 lung, 90.2%. Moreover, the growth in the experiment on A549/ATCC NSCLC is 104%; with 786-0 renal, 103%; with COLO 205 colon it was 104%.

`O=[N+]([O-])c1ccc(Sc2ccncn2)c([N+](=O)[O-])c1`: the growth in the experiment with NCI-H226 lung was 55.3%; in the experiment on NCI-H322M lung, 106%; with HOP-62 NSCLC, 92.4%; with NCI-H460 lung it was 99.3%; with HOP-92 NSCLC it was 103%; with NCI-H522 lung, -62.2% (active). Further, the growth in the experiment on A549/ATCC NSCLC was 122%; in the experiment with 786-0 renal it was 69.7%; in the experiment on COLO 205 colon, 27%.

With `CCCCCCCCCCC1CO1` (configuration not stated), the growth was 106% with NCI-H23 lung; 109% in the experiment with NCI-H322M lung; 95.1% with HOP-62 NSCLC; 105% in the experiment with NCI-H460 lung; 89.7% with HOP-92 NSCLC; 102% in the experiment with NCI-H522 lung. For the same molecule, the growth in the experiment on A549/ATCC NSCLC was 99.5%; in the experiment on 786-0 renal, 101%; in the experiment with COLO 205 colon, 105%.

Consider `CCNc1nc2c(cnn2C)c(=O)[nH]1`, for which the growth with NCI-H23 lung is 99.7%; with NCI-H322M lung, 95.5%; with HOP-62 NSCLC, 101%; in the experiment with NCI-H460 lung, 108%; with HOP-92 NSCLC, 99.8%; in the experiment with NCI-H522 lung it was 98.4%. Further, the growth in the experiment on A549/ATCC NSCLC was 109%; in the experiment on 786-0 renal, 101%; in the experiment on COLO 205 colon, 96.5%.

For the origin of these results see PubChem BioAssay (NCI).
